# Laboratory results: the supplement of paper PMC4237247
# Tested on: HeLa
# Assay: percent cells in G2/M phase; higher = more G2/M arrest
# Details: 10 µM; 20 h; hit class: G2/M-phase inhibitor
# Method: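 HTS of 79,827 drug-like compounds at 10 uM. HeLa cells in 384-well plates were treated for 20 h, fixed, stained with Vybrant DyeCycle Green and scanned on an Acumen eX3 cytometer to give per-well cell cycle profiles. Only G2/M hits (>=67% G2/M) are listed.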
row,Compound,percent cells in G2/M phase
1,CN1Cc2c(ccc3c2OCO3)[C@@H]2[C@H]1c1cc3c(cc1C[C@@H]2O)OCO3 [Chelidonine monohydrate (+)],72%
